The supplement of paper PMC6555819

Key:
Assay in all cases: PBM binding z-score (relative to random genomic background probes); higher = stronger binding; sequences stand for … in GC…GCGATTGACAGCGTAGAATGAAGG
[1] = test system: FXR:RXRa (NR concentration 270 nM, RXRa partner concentration 90 nM)
Method in brief: (§1)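 Custom Agilent 4×180K protein-binding microarrays carried double-stranded probes. Their 34-nt variable regions held direct-repeat seeds, single-nucleotide variants, half-site ablations and random human genomic background sequences. Arrays were incubated 1 h with ligand-free nuclear receptor dimers in PBS pH 7.4, 2% milk, 0.02% Triton X-100, 1 mM DTT, 0.2 mg/mL BSA and 0.4 mg/ml salmon testes DNA. Antibodies against each partner (one per run) detected binding, and scanned fluorescence was regression-normalized. Binding z-scores use random background probes as reference.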

[2] = test system: LXRa:RXRa (NR concentration 270 nM, RXRa partner concentration 90 nM)
Method in brief: as §1

[3] = test system: LXRa homodimer (NR concentration 270 nM)
Method in brief: as §1

[4] = test system: LXRb:RXRa (NR concentration 270 nM, RXRa partner concentration 90 nM)
Method in brief: as §1

[5] = test system: LXRb homodimer (NR concentration 270 nM)
Method in brief: as §1

[6] = test system: PPARa:RXRa (NR concentration 270 nM, RXRa partner concentration 90 nM)
Method in brief: as §1

[7] = test system: PPARg:RXRa (NR concentration 180 nM, RXRa partner concentration 90 nM)
Method in brief: as §1

[8] = test system: PPARg:RXRa 270nM:90nM, anti-RXR (NR concentration 270 nM, RXRa partner concentration 90 nM)
Method in brief: as §1

[9] = test system: PPARg:RXRa 30nM:10nM, anti-RXR (NR concentration 30 nM, RXRa partner concentration 10 nM)
Method in brief: as §1

[10] = test system: PPARg:RXRa 90nM:30nM, anti-RXR (NR concentration 90 nM, RXRa partner concentration 30 nM)
Method in brief: as §1

[11] = test system: PPARg:RXRa DBDmut IVT, anti-RXR (DBD mutation: RXRa K156A/R161A, NR concentration 270 nM, RXRa partner concentration 90 nM)
Method in brief: as §1

[12] = test system: PPARg:RXRa IVT, anti-PPARg (NR concentration 270 nM, RXRa partner concentration 90 nM)
Method in brief: as §1

[13] = test system: PPARg DBDmut:RXRa IVT, anti-PPARg (DBD mutation: PPARg1 K132A/R137A, NR concentration 270 nM, RXRa partner concentration 90 nM)
Method in brief: as §1

[14] = test system: PPARg DBDmut IVT, anti-PPARg (DBD mutation: PPARg1 K132A/R137A, NR concentration 270 nM)
Method in brief: as §1

[15] = test system: PPARg homodimer (NR concentration 180 nM)
Method in brief: as §1

[16] = test system: PXR:RXRa (NR concentration 270 nM, RXRa partner concentration 90 nM)
Method in brief: as §1

[17] = test system: PXR homodimer (NR concentration 270 nM)
Method in brief: as §1

[18] = test system: RARa:RXR (NR concentration 270 nM, RXRa partner concentration 90 nM)
Method in brief: as §1

[19] = test system: RARa homodimer (NR concentration 270 nM)
Method in brief: as §1

[20] = test system: RARb:RXRa (NR concentration 270 nM, RXRa partner concentration 90 nM)
Method in brief: as §1

Sequence	PBM binding z-score [1]	PBM binding z-score [2]	PBM binding z-score [3]	PBM binding z-score [4]	PBM binding z-score [5]	PBM binding z-score [6]	PBM binding z-score [7]	PBM binding z-score [8]	PBM binding z-score [9]	PBM binding z-score [10]	PBM binding z-score [11]	PBM binding z-score [12]	PBM binding z-score [13]	PBM binding z-score [14]	PBM binding z-score [15]	PBM binding z-score [16]	PBM binding z-score [17]	PBM binding z-score [18]	PBM binding z-score [19]	PBM binding z-score [20]
GCAGACAGGTGAAACACAGGTAACTCAGGGTGGC	0.0737	0.312	-0.336	-0.415	-0.7	0.874	0.952	0.125	-0.424	-0.0605	0.926	0.641	-0.0327	-0.651	-0.0531	-0.0674	-0.462	0.56	-0.402	0.685
CCGACTGGGGCAAGGTTGCCATAACGCACAGCCA	-0.306	-0.375	-0.461	-0.29	-1.05	0.601	1.87	2.77	0.553	2.2	2.66	2.53	-0.344	-1.02	0.0482	-0.535	-0.379	-0.46	-0.394	0.641
CCTACTGGGCCACGCAAGGTCATTGATTCAGTGA	2.92	3.83	2.79	2.39	-0.438	3.32	2.94	3.26	1.18	2.34	5.58	5.36	0.0336	0.776	2.02	4.51	1.84	3.48	0.546	2.81
CCGAGTAGGTTATGGGGCATTCGGGCAACGGTGA	0.24	0.637	0.00114	0.528	-0.313	2.4	3.36	4.85	2.16	4.57	2.83	3.88	-0.19	-0.259	0.492	0.00674	-0.383	0.377	-0.149	1.1
AGCGAAAGGTCGTGAGGTGAGTATACAGAAAGGC	5.99	3.84	-0.142	3.17	-0.2	5.26	4.55	4.97	1.84	3.25	0.425	2.63	0.478	1.08	1.38	2.81	0.0715	3.96	0.217	4.29
GCGACTGGGGCAAAGTAGGTTACCATAAGGTTGG	0.147	0.172	-0.28	0.557	-0.493	2.29	2.59	3.18	0.758	2.3	5.3	5.17	-0.411	-0.49	-0.0778	0.322	-0.231	0.681	-0.558	1.21
GCTCGGAGGACAAGGTCAGAGCCTTGTCCGTAGA	2.67	2.08	-0.456	1.59	-0.419	2.91	0.887	2.22	-0.306	1.23	-0.797	1.42	-1	-0.556	0.956	1.46	-0.573	1.8	-0.489	3.49
CCGACTGGGGCAGCAAGGTTACCATACCATCCGG	-0.0165	-0.101	-0.322	-0.094	-0.744	0.883	0.917	0.659	-0.509	0.147	1.54	2.54	-0.529	-1.62	0.27	0.264	-0.339	0.662	-0.434	1.39
CGTCCAAGGTTAAAGGTCAGTGAAGAGATGACGG	6.23	5.21	1.72	4.9	0.226	6.28	8.06	7.36	6.31	8.12	1.93	4.19	0.18	0.148	3.37	5.79	0.975	7.42	1.36	5.01
TCTCGGAGCACACGAAGGTCAGAGCTTTCCAGAG	0.286	0.742	-0.215	0.706	-1.73	1.7	0.118	1.06	1.04	0.995	0.43	0.198	-0.909	-1.03	0.396	1.12	-1.04	1.49	-1.5	2.39
CCTACTGGGCCATCACGTCATTGATATCAACGTT	-0.11	-0.114	-0.158	0.0401	-0.225	0.509	0.963	1.09	0.356	0.648	4.36	3.56	0.399	0.151	0.3	-0.248	0.0325	0.0611	-0.31	0.25
AGTCAATGTTCAGGACGAGGTAACGTAAAGCACG	-0.0403	-0.35	-0.0733	-0.154	-0.516	-0.141	0.531	-0.297	0.071	-0.0574	-0.569	0.526	0.282	0.266	-0.126	-0.119	-0.33	0.306	0.567	0.167
TCTTGTAGATCAACAGCAGGTTAAGAAAGATCGA	0.263	0.476	-0.0928	0.569	-0.319	0.609	-0.21	1.17	2.61	1.7	1.66	0.684	-0.0164	0.918	-0.793	0.178	-0.2	0.544	0.0361	0.0725
ACTTACGGGACAACGAGGTTATAGCACGCGTATA	0.442	0.645	0.447	0.958	0.473	1.08	1.01	0.442	0.295	0.32	0.742	0.83	0.547	1	0.641	0.83	0.728	0.933	0.919	1.03
AGTCTAAGTTCAGGACGAGGTAACGTAAAGCACG	1.61	1.56	0.288	0.821	-0.194	1.82	0.831	0.749	0.345	0.385	-0.507	0.167	0.154	0.579	1.1	2.21	1.18	1.79	0.351	2.95
ATCTCTAGGTAGAGTTCAGTGAAAGATCGATAGA	0.805	1.62	1.28	1.2	0.516	1.78	1.1	2.33	0.898	1.93	0.277	0.789	1.33	0.623	0.95	2.52	2.07	1.22	0.329	1.82
ATCGATAGGTCGTGAGGTGAGTATACAGAAAGGC	1.25	1.3	-0.0722	1.07	0.187	2.43	1.32	1.08	0.506	0.989	-0.14	1.35	1	0.371	0.792	1	0.158	1.94	0.167	1.97
CAAACTGGGTCAAGAGGTCAAAGTCCGCTTCCCG	6.73	6.26	5.68	5.53	1.32	6.47	9.59	8.33	7.11	8.47	7.83	8.28	2.26	1.72	5.48	6.28	2.74	7.7	1.96	5.29
CCTCGGAGGACAACAGGAGGTCAGCGCTGCCAGA	1.63	2.48	1.84	1.66	-0.537	2.37	0.445	0.734	-0.791	0.307	0.165	0.649	-1.42	-1.72	2.38	2.56	0.451	2.71	0.815	3.27
ATCGAAAGGTCGATGTGAGTATAGAGAAAGGGAA	3.06	2.82	-0.178	2	0.549	3.35	1.66	1.77	1.02	1.33	0.226	1.15	1.83	0.629	0.753	1.77	0.123	2.36	0.145	3.26
ATGTCTAGGTAACAAGTTCAGTGAAAGAGAGGAC	0.658	0.774	0.395	0.727	0.845	1.28	1.06	1.07	0.33	1.12	2.05	2.17	1.24	0.999	0.836	1.69	1.68	0.876	0.818	1.56
TCTATTAGTTGATGGGCAACCGACGAGTCCGTTT	0.353	0.502	-0.0154	0.186	0.322	-0.00429	0.0134	1.55	3.41	2.29	2.03	0.211	0.778	1.05	0.547	0.231	0.849	-0.171	0.633	0.125
CAAACTAGGTCAAATGTCAAAGTCGAGCCAACCA	5.99	4.61	1.45	3.78	1.49	6.77	11.8	9.72	9.92	10.8	8.77	8.6	1.94	1.58	2.71	3.16	0.325	4.96	1.02	4.26
AGAATTAGGTTATACGTAGATCAGGGAAGAAAGT	0.495	0.704	0.321	0.628	0.596	2.29	2.76	2.95	1.74	2.58	6.81	4.61	1.46	1.36	1.25	0.291	0.914	0.687	0.896	0.776
CCTATTAGTTGACCATAACGGCAACCGAAGCTCG	0.455	0.697	0.909	0.584	0.966	0.199	0.702	0.486	0.219	0.318	0.934	0.243	0.836	1.13	2.08	0.499	1.25	0.72	2.49	0.584
TCACCAAGGTGAAAGGTCGTTGATGCACGCCTTG	3.32	3.01	-0.0102	2.68	-0.932	5.28	7.74	7.39	6.81	7.43	3.13	4.81	0.292	0.0423	0.508	3.77	-0.165	4.87	-0.322	3.17
CCTAGCAGGCCAGGGTCAGTCAAGCATTTCGCTT	0.838	0.841	-0.832	1.08	-1.29	1.85	-0.277	0.376	-0.624	-0.0858	-0.0042	0.156	-1.41	-1.98	0.086	1.04	-0.793	1.69	-0.695	2.09
CGTCATAGTTCAAGGTAACGTAACAGAAAGCAGC	1.89	2.17	0.514	1.5	0.174	2.48	1.29	1.78	0.603	1.3	0.329	0.799	0.676	1.29	1.19	1.39	0.511	1.43	0.512	3.34
ATATATAGGTTATCGGGTCATTCAGTTTGCGCAT	3.94	3.78	2.66	3.46	2.07	5.17	7.65	6.52	4.09	6.01	7.55	7.39	3.48	3.64	4.29	3.91	8.17	4.26	3.1	2.96
